# Measurements: PubChem BioAssay (EPA / NIEHS)
# Inconclusive results are not listed. Calls of active or inactive are those of the source. Rule for the calls, unless noted: active = hit-call score of the fitted dose curve at least 0.9, where 1 is the maximum; inconclusive = response in the unintended direction; inactive = score below 0.9.
# What was measured:
# [1] = target: Androgen receptor (Homo sapiens) (UniProt P10275); assay: ATG_AR_TRANS: Attagene TRANS-FACTORIAL HepG2 Assay for human Androgen Receptor (AR) (AID 2282973); conditions: HepG2 Attagene TRANS-FACTORIAL AR reporter transcription
# Sequence of Androgen receptor (Homo sapiens) (P10275 whole entry, looked up, the tested form may be a part): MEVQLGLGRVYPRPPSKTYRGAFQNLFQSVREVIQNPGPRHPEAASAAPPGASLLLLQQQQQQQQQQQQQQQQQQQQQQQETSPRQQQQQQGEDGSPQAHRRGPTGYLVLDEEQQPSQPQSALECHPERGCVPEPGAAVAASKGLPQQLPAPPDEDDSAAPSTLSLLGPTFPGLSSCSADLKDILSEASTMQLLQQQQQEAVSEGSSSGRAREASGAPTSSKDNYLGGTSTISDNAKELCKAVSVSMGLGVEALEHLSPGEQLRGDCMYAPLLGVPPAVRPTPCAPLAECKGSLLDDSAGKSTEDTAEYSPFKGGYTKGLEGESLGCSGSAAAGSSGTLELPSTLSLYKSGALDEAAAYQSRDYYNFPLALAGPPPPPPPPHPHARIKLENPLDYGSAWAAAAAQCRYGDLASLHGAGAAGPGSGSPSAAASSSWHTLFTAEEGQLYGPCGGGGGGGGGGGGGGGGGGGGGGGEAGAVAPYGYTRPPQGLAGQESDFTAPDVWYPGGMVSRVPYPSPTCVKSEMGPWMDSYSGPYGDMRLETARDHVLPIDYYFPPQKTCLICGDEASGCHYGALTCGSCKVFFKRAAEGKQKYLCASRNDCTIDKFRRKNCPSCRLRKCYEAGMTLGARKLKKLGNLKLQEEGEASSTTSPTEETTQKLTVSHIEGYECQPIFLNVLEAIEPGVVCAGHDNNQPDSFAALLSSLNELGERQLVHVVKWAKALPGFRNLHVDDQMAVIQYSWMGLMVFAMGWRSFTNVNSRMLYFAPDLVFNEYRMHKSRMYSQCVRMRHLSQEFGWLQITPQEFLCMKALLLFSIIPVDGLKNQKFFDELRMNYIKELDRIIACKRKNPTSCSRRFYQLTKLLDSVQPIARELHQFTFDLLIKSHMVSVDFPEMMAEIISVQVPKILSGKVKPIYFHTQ
# Outline: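 HepG2 cells transiently transfected with AR-Gal4 chimera and GAL4-UAS reporter units; chemical exposure 24 h. Reporter mRNA quantified by RT-PCR with fluorescent labelling and capillary electrophoresis; gain-of-signal fitted against DMSO.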
# [2] = target: human Acetylcholinesterase (AChE), ACHE (gene 43) (UniProt P22303); assay: NVS_ENZ_hAChE: NovaScreen (NVS) Enzymatic Assay for human Acetylcholinesterase (AChE) (AID 2283129)
# Sequence of human Acetylcholinesterase (AChE), ACHE (gene 43) (P22303 whole entry, looked up): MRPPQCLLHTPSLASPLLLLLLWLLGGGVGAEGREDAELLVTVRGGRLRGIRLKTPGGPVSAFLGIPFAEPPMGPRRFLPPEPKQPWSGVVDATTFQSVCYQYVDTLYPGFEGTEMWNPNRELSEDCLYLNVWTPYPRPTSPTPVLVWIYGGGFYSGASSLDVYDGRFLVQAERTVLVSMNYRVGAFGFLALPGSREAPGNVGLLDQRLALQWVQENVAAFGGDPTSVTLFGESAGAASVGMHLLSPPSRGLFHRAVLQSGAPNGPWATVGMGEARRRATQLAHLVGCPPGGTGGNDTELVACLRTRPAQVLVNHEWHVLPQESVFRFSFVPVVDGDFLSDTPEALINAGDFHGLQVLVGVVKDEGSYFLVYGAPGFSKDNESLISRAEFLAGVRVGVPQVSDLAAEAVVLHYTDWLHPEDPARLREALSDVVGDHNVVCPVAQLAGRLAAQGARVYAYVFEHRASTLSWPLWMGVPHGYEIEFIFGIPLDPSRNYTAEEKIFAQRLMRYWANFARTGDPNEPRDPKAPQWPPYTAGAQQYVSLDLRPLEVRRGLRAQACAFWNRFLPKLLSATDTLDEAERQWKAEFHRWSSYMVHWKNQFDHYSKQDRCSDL
# Outline: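 Actives from a duplicate single-point screen (25 uM) were followed up in concentration series. Enzyme activity read by absorbance (colorimetric) 0.33 hour after dosing, cell-free, normalized to DMSO, with loss of signal scored.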
# [3] = target: human Aurora Kinase A - serine/threonine-protein Kinase 6 (AurA), AURKA (gene 6790) (UniProt O14965); assay: NVS_ENZ_hAurA: NovaScreen (NVS) Enzymatic Assay for human Aurora Kinase A - serine/threonine-protein Kinase 6 (AurA) (AID 2283142)
# Outline: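 Recombinant human AurA activity read by fluorescence after mobility-shift separation of product from substrate; 1 hour incubation. Chemicals first run in duplicate at 25 uM, then concentration series to 50 uM if over threshold; fitted relative to DMSO.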
# [4] = target: human Fibroblast Growth Factor Receptor 1 (FGFR1), FGFR1 (gene 2260) (UniProt P11362); assay: NVS_ENZ_hFGFR1: NovaScreen (NVS) Enzymatic Assay for human Fibroblast Growth Factor Receptor 1 (FGFR1) (AID 2283159)
# Sequence of human Fibroblast Growth Factor Receptor 1 (FGFR1), FGFR1 (gene 2260) (P11362 whole entry, looked up): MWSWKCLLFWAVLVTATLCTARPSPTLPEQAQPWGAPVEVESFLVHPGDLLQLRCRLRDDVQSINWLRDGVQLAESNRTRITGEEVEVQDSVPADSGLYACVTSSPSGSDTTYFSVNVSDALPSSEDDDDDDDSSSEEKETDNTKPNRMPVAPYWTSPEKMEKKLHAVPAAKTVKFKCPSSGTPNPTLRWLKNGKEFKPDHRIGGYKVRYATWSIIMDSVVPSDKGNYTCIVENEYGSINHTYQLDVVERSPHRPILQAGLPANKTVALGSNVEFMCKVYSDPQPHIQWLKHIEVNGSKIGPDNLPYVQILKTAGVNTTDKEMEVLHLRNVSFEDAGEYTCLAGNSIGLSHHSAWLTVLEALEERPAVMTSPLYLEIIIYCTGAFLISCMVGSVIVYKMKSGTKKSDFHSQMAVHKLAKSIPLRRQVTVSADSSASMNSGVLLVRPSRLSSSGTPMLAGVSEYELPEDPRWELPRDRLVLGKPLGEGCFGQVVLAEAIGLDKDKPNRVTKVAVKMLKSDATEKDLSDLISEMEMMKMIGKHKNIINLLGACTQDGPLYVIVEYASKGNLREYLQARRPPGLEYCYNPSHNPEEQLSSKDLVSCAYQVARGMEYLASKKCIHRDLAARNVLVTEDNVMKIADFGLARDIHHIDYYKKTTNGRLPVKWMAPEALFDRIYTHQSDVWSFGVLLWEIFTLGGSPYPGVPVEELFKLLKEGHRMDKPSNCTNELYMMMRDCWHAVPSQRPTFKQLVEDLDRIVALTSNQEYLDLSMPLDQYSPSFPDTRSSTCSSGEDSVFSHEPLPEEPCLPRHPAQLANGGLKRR
# Outline: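 Cell-free recombinant kinase with fluorescent substrate, product separated by electrophoretic mobility shift; read 1 hour after dosing, loss of signal relative to DMSO. Initial screen in duplicate at 25 uM, actives followed in concentration series.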
# [5] = target: human Raf-1 Proto-Oncogene, serine/threonine Kinase (RAF1), RAF1 (gene 5894) (UniProt P04049); assay: NVS_ENZ_hRAF1: NovaScreen (NVS) Enzymatic Assay for human Raf-1 Proto-Oncogene, serine/threonine Kinase (RAF1) (AID 2283216)
# Outline: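 Single-point screening at 25 uM (duplicate), followed by singleton concentration-response to 50 uM maximum for chemicals exceeding threshold. Enzyme activity from fluorescent substrate-product mobility-shift separation after 1 h, relative to DMSO.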
# [6] = target: rat Acetylcholinesterase (AChE), Ache (gene 83817) (UniProt P37136); assay: NVS_ENZ_rAChE: NovaScreen (NVS) Enzymatic Assay for rat Acetylcholinesterase (AChE) (AID 2283233)
# Outline: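 Compounds first screened at 25 uM in duplicate, then those passing threshold tested in concentration series up to 50 uM, against AChE from rat brain membranes. Enzyme activity read by absorbance at 0.33 h; inhibition scored versus DMSO.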
# [7] = target: human Tyrosine Protein Kinase Receptor Tie-2 (Tie2), TEK (gene 7010) (UniProt Q02763); assay: NVS_ENZ_hTie2: NovaScreen (NVS) Enzymatic Assay for human Tyrosine Protein Kinase Receptor Tie-2 (Tie2) (AID 2283225)
# Outline: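 Substrate and product were separated by mobility shift and detected by fluorescence after a 1-hour reaction with recombinant Tie2. Chemicals passing a 25 uM single-point screen were titrated to a maximum of 50 uM. Results were normalized to DMSO baseline.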
# [8] = CCTE_Harrill_HTTr_Apoptosis_PRF_DMEM_12hr: (Pilot) CCTE's 12-hour Apoptosis Assessment for the High-Throughput Transcriptomics (HTTr) Platform, in MCF-7 cells cultured in phenol red-free DMEM + 10% charcoal-stripped fetal bovine serum, Harrill Lab (AID 2283985; active = hit-call score of the fitted dose curve at least 0.9, where 1 is the maximum; inactive = score below 0.9)
# Outline: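 Caspase-3/7 activity by CellEvent Green high content imaging after 12 h compound exposure (eight concentrations) in MCF-7 grown in phenol red-free DMEM plus 10% charcoal-stripped serum; DMSO as baseline.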
# [9] = target: human Mitogen-Activated Protein Kinase 1 (MAPK 1), MAPK1 (gene 5594) (UniProt P28482); assay: NVS_ENZ_hMAPK1: NovaScreen (NVS) Enzymatic Assay for human Mitogen-Activated Protein Kinase 1 (MAPK 1) (AID 2283175)
# Outline: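 Cell-free recombinant human MAPK1 enzymatic assay, fluorescence/electrophoretic mobility shift read at 1 h; loss of signal vs DMSO. Primary screen in duplicate at 25 uM; actives (e.g. ≥30% inhibition) run as concentration-response up to 50 uM.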
# [10] = target: rat Adenylate Cyclase, Forskolin Stimulated, Adcy5 (gene 64532) (UniProt Q04400); assay: NVS_ENZ_rACFSKBinding: NovaScreen (NVS) Enzymatic Assay for rat Adenylate Cyclase, Forskolin Stimulated (AID 2283232)
# Outline: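 Chemicals were first tested at 25 uM in duplicate, then hits run as concentration series with top concentration 50 uM. Enzyme source was rat forebrain membranes; radiometric filter read-out after 1 h, referenced to DMSO.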
# [11] = target: Voltage-dependent N-type calcium channel subunit alpha-1B (Rattus norvegicus) (UniProt Q02294); assay: NVS_IC_rCaChN: NovaScreen (NVS) Ion Channel Assay for rat Calcium Channel, Type N (CaChN) (AID 2283317)
# [12] = target: rat Oxytocin Receptor (OXT), Oxtr (gene 25342) (UniProt P70536); assay: NVS_GPCR_rOXT: NovaScreen (NVS) G Protein-Coupled Receptor Assay for rat Oxytocin Receptor (OXT) (AID 2283330)
# Sequence of rat Oxytocin Receptor (OXT), Oxtr (gene 25342) (P70536 whole entry, looked up): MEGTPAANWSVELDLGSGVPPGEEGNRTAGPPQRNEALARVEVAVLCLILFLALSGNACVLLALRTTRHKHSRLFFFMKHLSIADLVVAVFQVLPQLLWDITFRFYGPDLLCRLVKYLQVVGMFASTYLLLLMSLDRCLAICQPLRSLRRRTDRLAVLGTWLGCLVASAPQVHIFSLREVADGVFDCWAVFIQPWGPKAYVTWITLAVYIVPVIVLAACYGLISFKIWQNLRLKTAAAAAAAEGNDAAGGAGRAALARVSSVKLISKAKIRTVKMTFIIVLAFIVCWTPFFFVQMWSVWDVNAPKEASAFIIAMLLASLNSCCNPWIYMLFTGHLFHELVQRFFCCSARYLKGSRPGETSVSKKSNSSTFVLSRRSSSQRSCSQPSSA
# Outline: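 Binding to rat uterine membrane receptor was followed by scintillation counting of filter-trapped radioligand after 1 h. A 25 uM duplicate single-point screen preceded concentration series with a top of 50 uM. Signal loss was analysed relative to DMSO.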
# [13] = target: human AMP-activated Protein Kinase, alpha 1 (AMPKa1), PRKAA1 (gene 5562) (UniProt Q13131); assay: NVS_ENZ_hAMPKa1: NovaScreen (NVS) Enzymatic Assay for human AMP-activated Protein Kinase, alpha 1 (AMPKa1) (AID 2283130)
# Sequence of human AMP-activated Protein Kinase, alpha 1 (AMPKa1), PRKAA1 (gene 5562) (Q13131 whole entry, looked up): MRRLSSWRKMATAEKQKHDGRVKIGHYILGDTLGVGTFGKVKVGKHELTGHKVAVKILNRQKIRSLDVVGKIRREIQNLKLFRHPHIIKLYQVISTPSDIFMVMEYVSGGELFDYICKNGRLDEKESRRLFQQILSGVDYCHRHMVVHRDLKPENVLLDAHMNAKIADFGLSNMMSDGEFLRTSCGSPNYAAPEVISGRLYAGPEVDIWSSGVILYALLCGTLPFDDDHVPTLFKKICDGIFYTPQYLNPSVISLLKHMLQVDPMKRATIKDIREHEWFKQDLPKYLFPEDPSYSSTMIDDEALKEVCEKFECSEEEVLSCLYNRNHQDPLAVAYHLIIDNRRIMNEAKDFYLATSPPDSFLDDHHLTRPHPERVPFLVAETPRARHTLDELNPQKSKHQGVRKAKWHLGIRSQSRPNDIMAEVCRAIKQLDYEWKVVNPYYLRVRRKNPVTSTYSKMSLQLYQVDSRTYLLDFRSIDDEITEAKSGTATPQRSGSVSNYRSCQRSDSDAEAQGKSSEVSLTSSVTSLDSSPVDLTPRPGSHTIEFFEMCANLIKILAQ
# Outline: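 Compounds were screened in duplicate at 25 uM, and those reaching ~30% inhibition were titrated up to 50 uM. The enzyme was recombinant human AMPKα1, and kinase turnover was read by fluorescence/mobility shift 1 h post-dosing as loss of signal versus DMSO.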
# Caspase-1 (Homo sapiens) = Caspase-1 (Homo sapiens) (UniProt P29466); assay: NVS_ENZ_hCASP1: NovaScreen (NVS) Enzymatic Assay for human Caspase 1 (CASP1) (AID 2283132)
# Sequence of Caspase-1 (Homo sapiens) (P29466 whole entry, looked up): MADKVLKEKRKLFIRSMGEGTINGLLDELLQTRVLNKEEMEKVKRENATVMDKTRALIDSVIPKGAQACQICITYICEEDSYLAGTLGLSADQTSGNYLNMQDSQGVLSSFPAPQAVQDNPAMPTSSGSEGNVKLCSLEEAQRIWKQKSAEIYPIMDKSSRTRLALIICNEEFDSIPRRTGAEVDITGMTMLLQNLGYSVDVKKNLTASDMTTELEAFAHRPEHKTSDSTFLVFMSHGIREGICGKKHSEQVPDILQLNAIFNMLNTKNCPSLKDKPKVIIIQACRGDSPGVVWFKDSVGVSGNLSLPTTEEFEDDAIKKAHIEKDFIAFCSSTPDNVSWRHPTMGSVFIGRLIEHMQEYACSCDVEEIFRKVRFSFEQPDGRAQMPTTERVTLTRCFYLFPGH
# Outline: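 Compounds were first tested in duplicate at 25 uM, with follow-up concentration series up to 50 uM. The bacterially expressed enzyme was read by fluorescence at 1 h post-dosing. Signal loss versus DMSO baseline indicates reduced enzyme activity.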
# [14] = target: human Protein Tyrosine Phosphatase Receptor Type C (PTPRC), PTPRC (gene 5788) (UniProt P08575); assay: NVS_ENZ_hPTPRC: NovaScreen (NVS) Enzymatic Assay for human Protein Tyrosine Phosphatase Receptor Type C (PTPRC) (AID 2283212)
# Sequence of human Protein Tyrosine Phosphatase Receptor Type C (PTPRC), PTPRC (gene 5788) (P08575 whole entry, looked up): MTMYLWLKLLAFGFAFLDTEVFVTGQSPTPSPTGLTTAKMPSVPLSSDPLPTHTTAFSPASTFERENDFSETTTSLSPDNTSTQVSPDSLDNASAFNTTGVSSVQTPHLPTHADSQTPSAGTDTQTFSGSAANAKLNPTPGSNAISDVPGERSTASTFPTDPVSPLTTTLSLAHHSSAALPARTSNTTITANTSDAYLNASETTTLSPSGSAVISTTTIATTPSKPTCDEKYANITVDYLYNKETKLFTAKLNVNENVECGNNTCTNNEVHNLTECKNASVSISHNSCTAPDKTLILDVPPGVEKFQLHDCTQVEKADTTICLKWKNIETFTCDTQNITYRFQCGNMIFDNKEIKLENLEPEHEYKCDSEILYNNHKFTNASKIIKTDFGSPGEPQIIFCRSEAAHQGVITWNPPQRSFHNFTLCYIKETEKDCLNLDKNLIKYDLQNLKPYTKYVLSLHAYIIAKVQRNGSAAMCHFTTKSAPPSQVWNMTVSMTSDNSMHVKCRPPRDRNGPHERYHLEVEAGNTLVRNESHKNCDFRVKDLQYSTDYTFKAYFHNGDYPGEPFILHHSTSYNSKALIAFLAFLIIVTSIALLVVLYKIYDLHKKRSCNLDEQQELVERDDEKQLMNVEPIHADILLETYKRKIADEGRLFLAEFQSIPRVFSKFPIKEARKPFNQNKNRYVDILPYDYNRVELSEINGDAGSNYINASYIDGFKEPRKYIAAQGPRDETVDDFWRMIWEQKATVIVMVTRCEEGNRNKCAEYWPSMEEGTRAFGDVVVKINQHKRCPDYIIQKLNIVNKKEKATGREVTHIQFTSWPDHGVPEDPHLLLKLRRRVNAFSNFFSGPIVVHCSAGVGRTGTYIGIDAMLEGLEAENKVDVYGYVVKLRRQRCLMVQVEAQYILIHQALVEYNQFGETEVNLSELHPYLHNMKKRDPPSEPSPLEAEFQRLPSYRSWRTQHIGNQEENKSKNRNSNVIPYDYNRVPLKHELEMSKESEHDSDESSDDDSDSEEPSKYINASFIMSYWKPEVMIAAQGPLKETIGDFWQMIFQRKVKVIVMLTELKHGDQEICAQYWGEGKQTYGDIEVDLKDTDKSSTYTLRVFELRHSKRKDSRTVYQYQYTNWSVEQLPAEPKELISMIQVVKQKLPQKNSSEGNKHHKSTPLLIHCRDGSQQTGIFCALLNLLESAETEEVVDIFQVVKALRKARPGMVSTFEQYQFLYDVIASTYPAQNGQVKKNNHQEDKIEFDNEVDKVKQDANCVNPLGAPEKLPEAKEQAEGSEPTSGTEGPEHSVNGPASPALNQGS
# Outline: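 Absorbance-based phosphatase activity of human PTPRC protein extracted from yeast was measured 1 h post-dosing. Compounds first tested at 25 uM in duplicate, then those passing threshold in singleton concentration series to 50 uM.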
# [15] = test system: rat Monoamine Oxidase, MAO-A, Central (MAOAC), gene 29253; assay: NVS_ENZ_rMAOAC: NovaScreen (NVS) Enzymatic Assay for rat Monoamine Oxidase, MAO-A, Central (MAOAC) (AID 2283243);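 note: potency refers to inhibition seen as signal drop below DMSO baseline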
# Outline: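 Scintillation read-out of MAO-A activity in rat brain lysate, 1.5 h post-dosing. Primary single-concentration screen: 25 uM, duplicate; actives re-tested in concentration series. DMSO = negative control/baseline.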
# [16] = target: rat CYP1A2, Cyp1a2 (gene 24297) (UniProt P04799); assay: NVS_ADME_rCYP1A2: NovaScreen (NVS) CYP450-related Enzyme Activity (ADME) Assay for rat CYP1A2 (AID 2283115)
# Outline: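 Primary testing ran in duplicate at 10 uM, with actives re-tested across concentration series. Fluorescence intensity from substrate turnover by recombinant protein, measured 1 hour post-dosing, with signal loss scored against acetonitrile vehicle.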
# [17] = target: human Caspase 2 (CASP2), CASP2 (gene 835) (UniProt P42575); assay: NVS_ENZ_hCASP2: NovaScreen (NVS) Enzymatic Assay for human Caspase 2 (CASP2) (AID 2283135)
# Outline: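 Single-point duplicate testing at 25 uM preceded concentration series topping at 50 uM. Activity of the recombinant E. coli-derived protease was followed by fluorescent substrate cleavage 1 h post-dosing, relative to DMSO.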
# [18] = target: human Ephrin type-A Receptor 2 (EphA2), EPHA2 (gene 1969) (UniProt P29317); assay: NVS_ENZ_hEphA2: NovaScreen (NVS) Enzymatic Assay for human Ephrin type-A Receptor 2 (EphA2) (AID 2283155)
# Outline: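 Enzyme activity of recombinant EphA2 read by fluorescence after mobility-shift separation, 1 h after dosing. Chemicals first tested at 25 uM (duplicate); those passing threshold run as concentration series, top 50 uM, single replicate, relative to DMSO.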
# [19] = target: rat Monoamine Oxidase, MAO-B, Peripheral (MAOBP), Maob (gene 25750) (UniProt P19643); assay: NVS_ENZ_rMAOBP: NovaScreen (NVS) Enzymatic Assay for rat Monoamine Oxidase, MAO-B, Peripheral (MAOBP) (AID 2283242)
# [20] = target: Norway rat Vesicular Monoamine Transporter (VMAT2), neurotransmitter transporter, Slc18a2 (gene 25549) (UniProt Q01827); assay: NVS_TR_rVMAT2: NovaScreen (NVS) Transporter Assay for Norway rat Vesicular Monoamine Transporter (VMAT2), neurotransmitter transporter (AID 2283376);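 note: actives lower the bound radioligand signal below the DMSO level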
# Outline: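 Filter-based scintillation counting of radioligand bound to rat forebrain-derived VMAT2 protein, cell-free, 1 h post-dose. Signal loss relative to DMSO control scored; single-concentration duplicate screen (25 uM) followed by concentration-response testing of actives.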
# [21] = TOX21_TRB_BLA_Agonist_Followup_viability: Viability Assessment in the Tox21 Thyroid Hormone Receptor beta Agonism Beta-lactamase (BLA) Follow-Up Assay (AID 2283956)
# Outline: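 Viability was read as CellTiter-Glo luminescence in the same wells as the TRb-bla agonist read-out. HEK293T GAL4-TRb LBD cells were treated for 18 h (37C, 5% CO2) at 11 concentrations in triplicate. Fits were bidirectional versus DMSO baseline.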
# [22] = target: human Matrix Metalloproteinase-1 (MMP1), MMP1 (gene 4312) (UniProt P03956); assay: NVS_ENZ_hMMP1: NovaScreen (NVS) Enzymatic Assay for human Matrix Metalloproteinase-1 (MMP1) (AID 2283181)
# Outline: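 Cell-free fluorescent substrate assay of human MMP1, read after 1 h. A single 25 uM duplicate screen was followed by concentration series to a maximum of 50 uM for actives meeting threshold; inhibition analysed against DMSO baseline.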
smiles,measurement,setting,value
Cc1cc(CCN2CCN(c3nsc4ccccc34)CC2)cc2c1NC(=O)CC2(C)C,outcome,[1],inactive
same,outcome,[2],inactive
same,outcome,[3],inactive
same,outcome,[4],inactive
same,outcome,[5],inactive
same,outcome,[6],inactive
C[C@]12CC[C@@H]3c4ccc(O)cc4C[C@@H](CCCCCCCCCS(=O)CCCC(F)(F)C(F)(F)F)[C@H]3[C@@H]1CC[C@@H]2O (stereo partly specified),outcome,[1],inactive
same,outcome,[2],inactive
same,outcome,[7],inactive
same,outcome,[8],inactive
COCCOC[C@H](CC1(C(=O)NC2CCC(C(=O)O)CC2)CCCC1)C(=O)Oc1ccc2c(c1)CCC2 (stereo partly specified),outcome,[1],inactive
same,outcome,[4],inactive
same,outcome,[9],inactive
same,outcome,[10],inactive
same,outcome,[11],inactive
same,outcome,[12],inactive
COc1cc(-c2nc(NC(=O)c3cc4cc(C)cc(C)c4n3CC(=O)O)sc2CCC2CCCCC2)c(OC)cc1Cl,outcome,[1],inactive
same,AC50,[13],8.19 µM (active)
same,AC50,Caspase-1 (Homo sapiens),29.1 µM (active)
same,AC50,[14],11.4 µM (active)
Oc1cc2ccccc2c2ccccc12,outcome,[1],inactive
same,AC50,Caspase-1 (Homo sapiens),12.1 µM (active)
same,AC50,[15],1.2 µM (active)
c1cc[nH]c1,outcome,[1],inactive
same,outcome,[16],inactive
O=C(O)Cn1c(=O)n(Cc2ccc(Br)cc2F)c(=O)c2ccc(Cl)cc21,outcome,[1],inactive
same,outcome,[17],inactive
same,outcome,[4],inactive
same,outcome,[14],inactive
same,outcome,[11],inactive
N#C[C@@H]1CC(F)(F)CN1C(=O)CNC1CC2CCC(C1)N2c1ncccn1 (stereo partly specified),outcome,[1],inactive
same,outcome,[18],inactive
CCC(C)N(C)C(=O)c1cc2ccccc2c(-c2ccccc2Cl)n1 (stereo unspecified),outcome,[1],inactive
same,outcome,[13],inactive
same,outcome,[4],inactive
same,outcome,[19],inactive
same,AC50,[20],9.67 µM (active)
CCCN(CCC)C(=O)SCC,outcome,[1],inactive
same,outcome,[2],inactive
same,outcome,[12],inactive
same,outcome,[21],inactive
CCCCCC(=O)O,outcome,[1],inactive
same,outcome,[13],inactive
same,outcome,[22],inactive
CCOc1cccc(-n2cc(C(=O)N3CCN(c4cc(C(=O)O)c5ccccc5c4)CC3)nc2-c2ccc(C)cc2)c1,outcome,[1],inactive
same,outcome,Caspase-1 (Homo sapiens),inactive
